# Measurements reported in PubChem BioAssay (NCATS).
# Where “and” joins values, the source holds several entries; their conditions need not be identical. Equal entries are not always repeated. Results filed as inconclusive are left out. A call without a number means that no potency is given here. Calls of active or inactive are those of the source. Calls come from the whole dose curve; as a rule, active = well fitted cell-killing curve with a large enough effect; inconclusive = small, poorly fitted or top-dose-only effect; inactive = flat fitted curve, though single readings scatter.
# Assay: Cellular viability qHTS for adrenocortical cancer (ACC) cell line NCI-H295R (AID 1963990); note: nearly all actives have a fitted effect of over 60% in size
# Details: CellTiter-Glo ATP luminescence, 48 h; series mostly up to 46.1 µM
# How it was run: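 IC50 and maximal efficacy derive from four-parameter logistic modelling of titration curves, with reads scaled between DMSO-only wells (0%) and doxorubicin hydrochloride (100% inhibition). Compounds spanned up to 46 uM over 48 h.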
# Potency is the fitted concentration of half-maximal effect.
row,Compound,Potency
1,CCCCCCCCCCCCCCCC[N+](C)(C)CCN(Cc1ccc(OC)cc1)c1ncccn1,16.4 µM (active)
2,NCC1CCN(c2nccc(-c3ccc4ccccc4c3)n2)CC1,10 µM (active)
3,O=C(O)c1ccccc1C(=O)Nc1ccc(S(=O)(=O)Nc2nccs2)cc1,inactive
4,CCN[C@H]1CN(CCCOC)S(=O)(=O)c2sc(S(N)(=O)=O)cc21,inactive
5,CNC(=O)[C@H](Cc1c[nH]c2ccccc12)NC(=O)[C@@H](CC(=O)NO)CC(C)C,inactive
6,CC[C@@H](C)Nc1cc(C(=O)NC2CC3CC[C@@H](C2)N3c2ccc(C(=O)C3CC3)cn2)c(C)cc1C(N)=O (some centres undefined),0.355 µM (active)
7,O=C(O)C(S)C(S)C(=O)O (centres undefined),inactive
8,O=[N+]([O-])c1ccc(O)c2ncccc12,411 nM (active) and 2.82 µM (active)
9,Cc1cc(-c2nc3cc(F)ccc3s2)ccc1NC(=O)[C@@H](N)CCCCN,17.8 µM (active)
10,Cc1ccc([N+](=O)[O-])cc1S(=O)(=O)N(C)/N=C/c1cnc2ccc(Br)cn12,0.282 µM (active)
11,C[C@H]1[C@H](O)O[C@@H]2O[C@@]3(C)CC[C@H]4[C@H](C)CC[C@@H]1[C@@]24OO3,3.55 µM (active)
12,C[N+](C)(C)CCOC(=O)CCC(=O)OCC[N+](C)(C)C,inactive
13,Cc1c(-c2ccccc2)oc2c(C(=O)OCCN3CCCCC3)cccc2c1=O,inactive
14,O=C1NCCN1CCN1CCC(c2cn(-c3ccc(F)cc3)c3ccc(Cl)cc23)CC1,4.11 µM (active)
15,Cc1ccc(S(=O)(=O)Cc2nc(-c3ccc(C(=O)NCc4cccnc4)cc3)oc2C)cc1,0.0501 µM (active)
16,O=C(CCCCCCNC(=O)c1cnc(N(c2ccccc2)c2ccccc2Cl)nc1)NO,11.2 µM (active)
17,O=C(O)CNC(=O)c1nc(Cl)c2ccccc2c1O,inactive
18,O=[N+]([O-])c1cncn1CCN1CCOCC1,inactive
19,C[C@@H](OC[C@@]1(c2ccccc2)CC[C@]2(CCC(=O)N2)CN1)c1cc(C(F)(F)F)cc(C(F)(F)F)c1,25.1 µM (active)
20,C=CCc1cccc(/C=N/NC(=O)CN2CCN(Cc3ccccc3)CC2)c1O,10 µM (active)
21,Cc1ccc(C(C)OC(=O)C2(C)CCC(C(=O)O)C2(C)C)cc1 (centres undefined),inactive
22,c1ccc(Cn2c(-c3ccc(OCC(C4CCNCC4)n4c(-c5ccccc5)nc5ccccc54)cc3)nc3ccccc32)cc1 (centres undefined),7.08 µM (active)
23,CC/C=C(\C(=O)N[C@@H]1C(=O)N2C(C(=O)OCOC(=O)C(C)(C)C)=C(COC(N)=O)CS[C@H]12)c1csc(N)n1,inactive
24,CN1CC(=O)N2[C@H](c3ccc4c(c3)OCO4)c3[nH]c4ccccc4c3C[C@@H]2C1=O,inactive
25,CN(C(=O)c1c(O)c2ccccc2n(C)c1=O)c1ccccc1,inactive
26,Cc1ccc2c(Cl)cc(Cl)c(O)c2n1,inactive
27,O=C1[C@H](CC[C@H](O)c2ccc(F)cc2)[C@@H](c2ccc(O)cc2)N1c1ccc(F)cc1,inactive
28,O=C(CCCCCCC(=O)N/N=C/c1ccc(N(c2ccccc2)c2ccccc2)cc1)NO,0.631 µM (active)
29,CCCCCN(CCCCC)C(=O)C(CCC(=O)O)NC(=O)c1ccc(Cl)c(Cl)c1 (centres undefined),inactive
